This is an account of results in PubChem BioAssay (NCATS).

Values joined by “and” are separate entries in the source; they are usually repeats but may differ in a detail not shown here. Equal entries are not always repeated. Inconclusive results are not listed. Active and inactive are the calls of the source. Unless noted, the call rests on the fitted dose curve; in most records, active means well fitted curve in the direction sought with a large enough effect; inconclusive means small, poorly fitted or top-dose-only effect, or another doubt; inactive means no such curve, though single readings can be large; an effect the other way counts as inactive or inconclusive.

A short description of experiment [1]: qHTS profiling of the MIPE4 collection as inhibitors of Plasmodium falciparum (3D7) proliferation (AID 743344; call rule not given here;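 further: scaled between DMSO vehicle wells and 0.29 µM artemisinin as full inhibition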). To be noted: P. falciparum 3D7 in erythrocytes, SYBR Green DNA fluorescence, 72 h; at 28.5 µM unless noted. The essentials:
(§1)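 Parasite DNA was quantified by SYBR Green I fluorescence (ex 485, em 535 nm) after overnight lysis in saponin/Triton buffer at room temperature. Cultures at 0.3% parasitemia and 2.5% hematocrit were first exposed to compound for 72 h at 37 C; signals were normalised to artemisinin (0.29 uM) and vehicle wells.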
A general note: Quantitative high-throughput screening tests each substance at several concentrations.

The nature of experiment [2]: qHTS profiling of the MIPE4 collection as inhibitors of Plasmodium falciparum (DD2) proliferation (AID 743345; call rule not given here). Conditions: P. falciparum Dd2 in erythrocytes, SYBR Green DNA, 72 h; at 28.5 µM unless noted. The essentials: as §1
A short description of experiment [3]: qHTS profiling of the MIPE4 collection as inhibitors of Plasmodium falciparum (DD2) proliferation (Rep 2) (AID 743346; call rule not given here). To be noted: P. falciparum Dd2 in erythrocytes, SYBR Green DNA, 72 h; at 28.5 µM unless noted. The essentials:
as §1

The nature of experiment [4]: qHTS profiling of the MIPE4 collection as inhibitors of Plasmodium falciparum (HB3) proliferation (AID 743347; call rule not given here;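 further: plate controls were DMSO vehicle wells for no effect and artemisinin wells for full effect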). Conditions: P. falciparum HB3 in erythrocytes, SYBR Green DNA, 72 h; at 28.5 µM unless noted. The essentials:
as §1

Experiment [5] is described as follows: High-throughput drug toxicity screening in the BPDCN cell line Cal-1 (AID 1224825; call rule not given here). To be noted: Cal-1 BPDCN cell viability, qHTS; at 45.8 µM (top of the series) unless noted. The essentials:
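CellTiter-Glo luminescence after 48 h compound exposure; percent activity scaled with DMSO as 100% and bortezomib (9.2 uM final) as 0%. Cal-1 cells seeded at 500/well in RPMI, 10% FBS, no phenol red.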

A short description of experiment [6]: qHTS assay for measurement of the activity of small molecule inhibitors on Zika virus induced Caspase-3 activity in human iPSC derived neural progenitor cells (hNPCs) (AID 1224857). Further: % of control where 0% means no effect; nearly all actives have a fitted effect of over 65% in size. The essentials: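 hNPCs seeded 350 cells/well, cultured 16–20 h; compounds added 1 h before ZIKV (2 FFU/cell), 37 C 6 h. Caspase-Glo 3/7 luminescence after 30 min RT; % inhibition from induction scaled to uninfected (0%) and infected (100%) wells.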

Experiment [7] is described as follows: qHTS assay for measurement of the activity of small molecule inhibitors on Zika virus induced Caspase-3 activity in human astrocytoma cells (AID 1224859).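 Further: plate controls were ZIKV-infected untreated cells for no effect and uninfected cells for full effect.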 The essentials: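 Luminescence read-out (Caspase-Glo 3/7, 30 min RT) of caspase activity in SNB-19 cells infected 6 h with ZIKV, 2 FFU/cell, after 1 h compound pretreatment; % inhibition from induction normalised to uninfected (0%) and infected (100%) wells.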

A short description of experiment [8]: qHTS profiling for inhibitors of Plasmodium falciparum (DD2) proliferation (AID 743323; call rule not given here). Conditions: lower = more inhibition; at 28.7 µM (top of the series). The essentials:
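P. falciparum Dd2-infected erythrocytes (0.3% parasitemia, 2.5% hematocrit) exposed 72 h at 37 C, 5% CO2. Lysis with SYBR Green, overnight at room temperature, fluorescence 485/535 nm; normalized to 0.29 uM artemisinin and DMSO.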

Experiment [9] can be described thus: qHTS profiling for inhibitors of Plasmodium falciparum (HB3) proliferation (AID 743324).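 Further: 100% = DMSO vehicle wells and 0% = artemisinin-treated control wells.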 Conditions: Plasmodium falciparum HB3 blood-stage proliferation; at 28.7 µM (top of the series). The essentials:
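SYBR Green fluorescence (485 ex/535 em) of lysed cultures, incubated overnight at room temperature in the dark, quantifies parasite DNA. Infected erythrocytes at 0.3% parasitemia and 2.5% hematocrit were exposed 72 h; values normalized to DMSO and 0.29 uM artemisinin controls.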

The target in experiment [10] is T1, Hexokinase-4 (Homo sapiens) + Glucokinase regulatory protein (Homo sapiens) (UniProt P35557+Q14397). Nature of the experiment: qHTS assay for inhibitors of recombinant human GCK-GKRP interaction: Diaphorase-coupled assay (AID 743205). The essentials: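 Resorufin fluorescence (525/590 nm), read each minute over 30 min, reports GCK activity coupled via G6PDH and diaphorase. Reaction: 10 nM GST-GCK, 10 nM FLAG-GKRP, 5 mM glucose, 0.4 mM ATP, 0.15 mM NADP+, 0.1 mM resazurin.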

For experiment [11], the target named is T1, Hexokinase-4 (Homo sapiens) + Glucokinase regulatory protein (Homo sapiens). Put plainly: qHTS assay for inhibitors of recombinant human GCK-GKRP interaction: ADP-Glo assay (AID 743206).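 Further: plate controls were DMSO plus enzyme for no effect and no enzyme for full effect.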 The essentials:
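Pin-transferred compounds meet a 15 nM GST-GCK/15 nM FLAG-GKRP/2 uM S6P mix (dispense concentrations). ATP is then added to 0.4 mM final with 5 mM glucose, and the reaction runs 60 min at room temperature. ADP is quantified luminescently.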

Experiment [12] shares this target. Nature of the experiment: qHTS assay for inhibitors of recombinant human GCK-GKRP interaction: HTRF assay (AID 743207).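 Further: 0% = DMSO with GCK present and -100% = DMSO wells lacking GCK.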 The essentials:
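HTRF read-out (ex 320 nm; 615/665 nm emission) after 60 min RT equilibration of 5 nM GST-GCK, 5 nM FLAG-GKRP, 2 uM S6P, compound and anti-FLAG/anti-GST detection antibodies; signal normalized between DMSO wells with and without GCK.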

A short description of experiment [13]: qHTS assay for small molecule antagonists of the retinoid-related orphan receptor gamma (ROR-gamma) signaling pathway - cell viability counter screen (AID 720652; active means well fitted curve in the direction sought with a large enough effect in the repeat runs; an effect the other way counts as inactive or inconclusive;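 further: CHO reporter cells with doxycycline-induced ROR-gamma expression; compound exposure lasted 16 hr before ATP read; on the % scale 0 is the no-effect control and ±100 the full control effect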). The essentials: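 ATP-based viability readout in the ROR-gamma reporter CHO cells after 16 hr compound exposure under doxycycline induction.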
Experiment [14] can be described thus: qHTS assay for small molecule agonists of the antioxidant response element (ARE) signaling pathway measured by Nrf2-dependant transcriptional activity - cell viability counter screen (AID 720653; active means well fitted curve in the direction sought with a large enough effect in the repeat runs; an effect the other way counts as inactive or inconclusive; further: on the % scale 0 is the no-effect control and ±100 the full control effect). Conditions: ARE-bla HepG2 viability, CellTiter-Glo ATP luminescence, 16 h; max response: stronger effect = lower value. The essentials:
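ARE-bla HepG2 cells treated with compounds for 16 h at 37C; this counter screen measures viability as intracellular ATP by CellTiter-Glo luminescence after 30 min at room temperature.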

Experiment [15] can be described thus: qHTS assay for cell viability of HEK293 cells (AID 743288). Further: on the % scale 0 is the no-effect control and ±100 the full control effect; nearly all actives have a fitted effect of over 50% in size. Conditions: ATP luminescence (CellTiter-Glo), 18 h; max response: stronger effect = lower value. The essentials:
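ATP luminescence (CellTiter-Glo) reports metabolically competent cell number after parental HEK293 cells, 2,000/well, were treated with DMSO-dissolved compounds for 18 h at 37 C; reagent incubation 30 min, room temperature.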

Experiment [16] can be described thus: qHTS assay for cell viability of the p53RE-bla HCT-116 cell line (AID 743292). Further: on the % scale 0 is the no-effect control and ±100 the full control effect; nearly all actives have a fitted effect of over 55% in size. The essentials: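 Readout: CellTiter-Glo luminescence after 30 min RT. Treatment: compounds in DMSO, 16 h, 37 C. Cells: CellSensor p53RE-bla HCT-116, 4,000/well, preincubated 5 h.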
Experiment [17] is described as follows: qHTS Assay for Identifying Gametocytocidal Compounds (AID 743244).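 Further: on the % scale 0 is the no-effect control and ±100 the full control effect; actives lower the fluorescent signal which means gametocytes are killed.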 Conditions: P. falciparum 3D7 stage III-V gametocytes, alamarBlue, 72 h; max response: stronger effect = lower value. The essentials:
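P. falciparum 3D7 stage III–V gametocytes (20,000 cells/well) were exposed to compounds for 72 h at 37 °C, 5% CO2. AlamarBlue was then added for 24 h; decreased resorufin fluorescence (Ex 525/Em 598 nm) indicated loss of viability.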

T1 sequence (P35557 whole entry, looked up): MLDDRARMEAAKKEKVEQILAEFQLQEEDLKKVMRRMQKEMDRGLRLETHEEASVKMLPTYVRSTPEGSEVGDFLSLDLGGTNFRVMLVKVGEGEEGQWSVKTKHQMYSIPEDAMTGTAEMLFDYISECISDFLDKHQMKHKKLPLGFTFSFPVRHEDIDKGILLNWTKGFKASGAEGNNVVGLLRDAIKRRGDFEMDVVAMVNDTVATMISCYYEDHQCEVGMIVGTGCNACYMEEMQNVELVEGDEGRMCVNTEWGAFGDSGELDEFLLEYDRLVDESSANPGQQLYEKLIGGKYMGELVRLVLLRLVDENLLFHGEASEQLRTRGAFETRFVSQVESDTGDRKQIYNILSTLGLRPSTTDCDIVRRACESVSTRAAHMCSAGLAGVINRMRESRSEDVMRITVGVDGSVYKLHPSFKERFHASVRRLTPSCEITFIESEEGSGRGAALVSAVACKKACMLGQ
T1 sequence (Q14397 whole entry, looked up): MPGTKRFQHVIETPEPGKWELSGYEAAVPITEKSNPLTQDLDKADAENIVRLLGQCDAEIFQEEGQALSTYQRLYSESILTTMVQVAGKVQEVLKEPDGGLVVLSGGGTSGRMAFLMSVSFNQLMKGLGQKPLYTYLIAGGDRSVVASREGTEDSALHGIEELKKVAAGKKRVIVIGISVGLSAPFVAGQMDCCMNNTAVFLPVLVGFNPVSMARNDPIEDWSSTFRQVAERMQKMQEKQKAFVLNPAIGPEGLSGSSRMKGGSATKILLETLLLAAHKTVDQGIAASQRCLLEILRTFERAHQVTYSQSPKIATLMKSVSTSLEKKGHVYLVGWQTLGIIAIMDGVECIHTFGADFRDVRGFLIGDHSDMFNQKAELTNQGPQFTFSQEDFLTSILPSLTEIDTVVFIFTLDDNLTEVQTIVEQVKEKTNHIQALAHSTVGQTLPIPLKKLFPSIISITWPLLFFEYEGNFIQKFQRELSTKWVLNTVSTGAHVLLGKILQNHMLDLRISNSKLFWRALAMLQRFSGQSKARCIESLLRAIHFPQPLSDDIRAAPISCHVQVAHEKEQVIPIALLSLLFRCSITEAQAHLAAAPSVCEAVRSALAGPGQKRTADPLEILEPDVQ

The molecule `Cc1[nH]c(C=C2C(=O)Nc3ccc(S(=O)(=O)Cc4c(Cl)cccc4Cl)cc32)c(C)c1C(=O)N1CCC[C@H]1CN1CCCC1` returned a parasite growth, % of DMSO control in experiment [1] of 6.34%. Besides, the parasite growth remaining, % of DMSO control (lower = more inhibition) in experiment [2] is 8.07%. In addition, the parasite growth, % of control (lower = inhibition) in experiment [3] worked out at 12%. In addition, the growth, % of control in experiment [4] came out at 5.52%. Further, in [5], the viability (% of control) was 2.43%. Besides, the Potency result in [6] and in experiment [7] was “inactive” each time.
Consider `OC[C@H]1O[C@@H](n2cnc3c2NC=NC[C@@H]3O)C[C@H]1O`, for which the activity, percent of control in experiment [8] was 106%. The molecule further returned a remaining proliferation (% of control), lower = more inhibition in experiment [9] of 99.7%. In experiment [1], the parasite growth, % of DMSO control stood at 81.4%. Moreover, the parasite growth remaining, % of DMSO control (lower = more inhibition) in experiment [2] was 92.5%. Besides, in experiment [3], the parasite growth, % of control (lower = inhibition) worked out at 146%. This molecule returned a growth, % of control in experiment [4] of 97.8%. Moreover, the viability (% of control) in experiment [5] came to 109%. For the same molecule, the Potency entry in [6] and in [7] was “inactive” in each case.
`Cc1c[nH]c(C=C2C(=O)Nc3ccccc32)c1CCC(=O)O` showed a parasite growth, % of DMSO control in experiment [1] of 24.1%. Also, the parasite growth remaining, % of DMSO control (lower = more inhibition) in [2] was found to be 38.5%. In experiment [3], the parasite growth, % of control (lower = inhibition) was found to be 29.1%. The growth, % of control in [4] is 37.7%. Moreover, in experiment [5], the viability (% of control) worked out at 55.9%. The Potency result in experiment [6] and in experiment [7] was “inactive” in each case.
Turning to `Cc1cccc(C)c1OCC(C)N` (stereo not given), the result in [10], in experiment [11] and in experiment [12] was inactive. Besides, the Potency entry in experiment [6] is “inactive”.
Take `O=C(NCCN1CCOCC1)c1ccc(Cl)cc1`: the result in [10], in [11] and in [12] was inactive. The Potency result in [6] and in experiment [7] was “inactive” in each case.
Turning to `Nc1ncnc2c1ncn2[C@@H]1O[C@H](COP(=O)(O)OP(=O)(O)OP(=O)(O)OP(=O)(O)OC[C@@H]2O[C@H](n3cnc4c(N)ncnc43)[C@@H](O)C2O)C(O)[C@H]1O` (stereo not given in full), in experiment [6], the Potency result is “inactive”.
As for `O=C1NC(=O)C(c2ccccc2)(c2ccccc2)N1`, the Potency result in [13], in experiment [16], in experiment [6] and in experiment [7] was “inactive” throughout. For the same molecule, the max response in experiment [14] is -13.1% (inactive) and -3.11% (inactive) and 0.97% (inactive); in [15], 6.32% (inactive) and -2.27% (inactive) and 1.15% (inactive). The result in [10], in experiment [11] and in [12] was inactive.
With `CCCCC1C(=O)N(c2ccccc2)N(c2ccccc2)C1=O`, the Potency result in [13], in experiment [16], in [6] and in experiment [7] was “inactive” in each case. The max response in experiment [14] is 4.44% (inactive) and 1.83% (inactive); in [17], -1.91% (inactive) and -0.936% (inactive) and 31.1% (inactive); in experiment [15], -8.44% (inactive) and -3.31% (inactive). In addition, the outcome in experiment [10], in experiment [11] and in experiment [12] was inactive.
In the case of `CC(=O)O[C@]1(C(C)=O)CC[C@H]2[C@@H]3C=C(Cl)C4=CC(=O)[C@@H]5C[C@@H]5[C@]4(C)[C@H]3CC[C@@]21C`, the Potency entry in [13], in experiment [16], in experiment [6] and in [7] was “inactive” in each case. Besides, the max response is -29.6% (inactive) and -20.9% (inactive) in [14]; -22.8% (inactive) in experiment [15]. For the same molecule, the outcome in experiment [10], in experiment [11] and in [12] was inactive.
`C[C@@H](O)[C@H]1C(=O)N2C(C(=O)O)=C(S[C@@H]3CN[C@H](C(=O)N(C)C)C3)[C@H](C)[C@H]12`: the max response in [17] is 2.89% (inactive). Also, the parasite growth, % of DMSO control in experiment [1] worked out at 109% [at 9.64 µM]. In [2], the parasite growth remaining, % of DMSO control (lower = more inhibition) was found to be 102% [at 9.64 µM]. For the same molecule, the parasite growth, % of control (lower = inhibition) in [3] came out at 118% [at 9.64 µM]. Further, the growth, % of control in experiment [4] turned out to be 61.4% [at 9.64 µM]. The Potency entry in experiment [6] and in [7] was “inactive” throughout.
As for `CCN(CC)C(=O)c1ccc(O)c(OC)c1`, the outcome in experiment [10], in experiment [11] and in experiment [12] was inactive. In addition, the max response in [17] was 14.2% (inactive) and 0.626% (inactive) and 4.97% (inactive). The Potency entry in [6] and in experiment [7] was “inactive” each time.
For the molecule `O=C(O)c1cc(-c2ccccc2)nc2ccccc12`, the values for the max response in experiment [14] and in experiment [15] were -16.1% (inactive) and -15% (inactive), respectively. For the same molecule, the Potency entry in [16], in experiment [6] and in experiment [7] was “inactive” in each case.
`COc1ccccc1N1CCN(CCCNc2cc(=O)n(C)c(=O)n2C)CC1`: the result in [10], in [11] and in experiment [12] was inactive. Further, the max response in experiment [17] is 9.05% (inactive) and -4.71% (inactive) and 2.95% (inactive). The Potency result in experiment [6] and in experiment [7] was “inactive” each time.
Regarding `CCCNC(=O)NS(=O)(=O)c1ccc(Cl)cc1`, the Potency result in experiment [13], in experiment [16], in experiment [6] and in [7] was “inactive” in each case. The max response in experiment [14] was 9.19% (inactive) and -14.5% (inactive); in [15], 3.46% (inactive) and -2.3% (inactive). In addition, the result in [10], in experiment [11] and in experiment [12] was inactive.
Consider `Nc1nc(Cl)nc2c1ncn2[C@@H]1O[C@H](COP(=O)(O)OP(=O)(O)OP(=O)(O)O)C(O)[C@H]1O` (stereo not given in full), for which the Potency entry in experiment [6] was “inactive”.
